Assay results as given in PubChem BioAssay (NCATS).
Records with an inconclusive call do not appear. Unless noted, calls come from the whole dose curve; as a rule, active = well fitted curve in either direction with a large enough effect (not every such curve was filed as active); inconclusive = small, poorly fitted or top-dose-only effect, or another doubt; inactive = flat fitted curve, though single readings scatter.

How the values were obtained:
[1] = AP1 Signaling Pathway (AID 357); details: ME-180 AP-1-bla reporter, EGF-induced, beta-lactamase ratio, 5 h; at 17.2 µM (top of the series) unless noted;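 note: ME-180 reporter cells stimulated with EGF at its EC50 level; % is set by controls: 0 for no effect and ±100 for the full control effect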
In short: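 Read-out was the 460nm/530nm emission ratio (excitation 405nm) after CCF4 loading for 2.5 hours at room temperature. Cells carried an AP-1-driven beta-lactamase reporter, were stimulated with EC50 EGF plus compound for 5 hours, and AC50 values came from titrations.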

[2] = NFAT Signaling Pathway (AID 444); details: Jurkat NFAT-bla M1, carbachol, beta-lactamase ratio, 5 h; at 17.2 µM (top of the series) unless noted;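 note: carbachol stimulus at about its EC50 of 1 µM final; % is set by controls: 0 for no effect and ±100 for the full control effect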
In short: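 Jurkat cells with NFAT-driven β-lactamase reporter and co-expressed M1 receptor, stimulated with carbachol (final 1 uM, ~EC50), compound titration, 5 h at 37 °C. CCF4 loaded 1 h at RT; 460/530 nm ratio gave %activity and AC50.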

[3] = Stat Signaling Pathway (AID 446); details: ME-180 (cervical carcinoma) SIE beta-lactamase reporter, IL-6 stimulated, 5 h; at 17.2 µM (top of the series) unless noted;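 note: ME-180 cervical cancer cells given 40 pM IL-6 alongside compound; SIE-controlled beta-lactamase reporter measured as 460/530 nm FRET emission ratio; % is set by controls: 0 for no effect and ±100 for the full control effect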
In short: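 Normalization used AC90 stimulation (300 pM IL-6) and AC90 inhibition (125 nM pan-JAK inhibitor at 40 pM IL-6). The underlying signal is SIE-driven beta-lactamase in ME-180 cells after 5 h IL-6 exposure with compound.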

[4] = biological target: Glucocorticoid receptor (Homo sapiens) (UniProt P04150); test: GR-GFP Redistribution (AID 450;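 active = compounds whose dose series gives a full or clear partial fitted curve of increased nuclear translocation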; note: potency is the fitted concentration of half-maximal effect)
Chain of Glucocorticoid receptor (Homo sapiens) (P04150 whole entry, looked up): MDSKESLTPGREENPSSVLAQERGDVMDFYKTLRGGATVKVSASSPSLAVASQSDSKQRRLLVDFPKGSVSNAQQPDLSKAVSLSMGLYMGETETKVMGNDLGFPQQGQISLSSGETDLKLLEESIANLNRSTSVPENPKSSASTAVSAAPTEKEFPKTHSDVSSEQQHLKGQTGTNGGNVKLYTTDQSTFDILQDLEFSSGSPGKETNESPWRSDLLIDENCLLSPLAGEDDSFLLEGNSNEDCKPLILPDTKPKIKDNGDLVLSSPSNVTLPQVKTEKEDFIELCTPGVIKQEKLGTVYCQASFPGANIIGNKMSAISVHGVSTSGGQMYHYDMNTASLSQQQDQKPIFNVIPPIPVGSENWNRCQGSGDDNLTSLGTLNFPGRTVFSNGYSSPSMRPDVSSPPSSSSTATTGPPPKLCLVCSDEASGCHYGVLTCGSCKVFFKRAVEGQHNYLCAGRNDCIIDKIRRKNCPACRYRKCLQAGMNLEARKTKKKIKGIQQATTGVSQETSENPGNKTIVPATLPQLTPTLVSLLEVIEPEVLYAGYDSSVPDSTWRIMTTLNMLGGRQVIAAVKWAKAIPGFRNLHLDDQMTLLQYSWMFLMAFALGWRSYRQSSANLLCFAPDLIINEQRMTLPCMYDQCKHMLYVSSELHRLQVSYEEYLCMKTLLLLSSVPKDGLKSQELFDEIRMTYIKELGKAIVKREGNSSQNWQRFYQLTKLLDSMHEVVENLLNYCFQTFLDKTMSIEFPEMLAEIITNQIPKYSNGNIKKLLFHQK

Cc1cc(=O)n2[nH]c(N3C(=O)CCC3=O)nc2n1
inactive: activity change, negative = inhibition [1] 5.03% | activity change, negative = inhibition [2] -4.69% | activity, negative = inhibition [3] 11.6% | Potency [4] > 20.6 µM

COc1ccccc1C(CC(=O)Nc1nccs1)c1ccco1 (stereo not drawn)
inactive: activity change, negative = inhibition [1] -11.9% | activity change, negative = inhibition [2] -20.1% | activity, negative = inhibition [3] -11.3% | Potency [4] > 20.6 µM

CCOP(=O)(c1ccccc1)C1(C#N)CCCC1 (stereo not drawn)
inactive: activity change, negative = inhibition [1] 8.95% | activity change, negative = inhibition [2] 7.44% | activity, negative = inhibition [3] 7.92% | Potency [4] > 20.6 µM

C=CCOc1nc2c(c(=O)n(Cc3ccc(Cl)c(Cl)c3)c(=O)n2C)n1C
inactive: activity change, negative = inhibition [1] -3.25% | activity change, negative = inhibition [2] -2.4% | activity, negative = inhibition [3] 7.85% | Potency [4] > 20.6 µM

COC(=O)CC(=O)Cc1nc(N)nc(Nc2ccc(C)c(C)c2)n1
inactive: activity change, negative = inhibition [1] 9.64% | activity change, negative = inhibition [2] -5.97% | activity, negative = inhibition [3] 1.4% | Potency [4] > 20.6 µM

CSc1nnc2n(C3CCCCC3)c(=O)c3c4c(sc3n12)CCCC4
inactive: activity change, negative = inhibition [1] 19.1% | activity change, negative = inhibition [2] 3.83% | activity, negative = inhibition [3] 14.1% | Potency [4] > 20.6 µM

CC1(C)CC(=O)C2=C(C1)N(Cc1ccco1)C(=O)C2(O)C(F)(F)F (stereo not drawn)
inactive: activity change, negative = inhibition [1] 11.1% | activity change, negative = inhibition [2] -3.91% | activity, negative = inhibition [3] -2.61% | Potency [4] > 20.6 µM

Cc1ccc2[nH]c3c(c2c1)CN(C(=O)CN1CCN(c2ccccn2)CC1)CC3
inactive: activity change, negative = inhibition [1] -13.5% | activity change, negative = inhibition [2] 22.4% | activity, negative = inhibition [3] -12.2% | Potency [4] > 20.6 µM

CCOC(=O)c1c(C)n(C)c2ccc(OC)c(NC(=O)CCN3CCSCC3)c12
inactive: activity change, negative = inhibition [1] 2.45% | activity change, negative = inhibition [2] 4.14% | activity, negative = inhibition [3] 7.06% | Potency [4] > 20.6 µM

CCOc1cccc(-c2nnc3sc(-c4ccco4)nn23)c1
inactive: activity change, negative = inhibition [1] -1.16% | activity change, negative = inhibition [2] 18.2% | activity, negative = inhibition [3] -18.8% | Potency [4] > 20.6 µM

O=S(=O)(NCc1cccnc1)c1cccc2nsnc12
inactive: activity change, negative = inhibition [1] 6.05% | activity change, negative = inhibition [2] -11.1% | activity, negative = inhibition [3] 4.09% | Potency [4] > 20.6 µM

Nc1nnnn1/N=C/c1cccc(Oc2ccccc2)c1
inactive: activity change, negative = inhibition [1] -4.47% | activity change, negative = inhibition [2] -18.6% | activity, negative = inhibition [3] 10.9% | Potency [4] > 20.6 µM

CCCC(=O)N1CCN(c2nc(CC(C)C)c3c(c2C#N)CCC3)CC1
inactive: activity change, negative = inhibition [1] -11.7% | activity change, negative = inhibition [2] -18.4% | activity, negative = inhibition [3] -1.27% | Potency [4] > 20.6 µM

Cc1ccccc1NC(=O)NCCc1nc2ccccc2[nH]1
inactive: activity change, negative = inhibition [1] -3.68% | activity change, negative = inhibition [2] -10.3% | activity, negative = inhibition [3] -7.53% | Potency [4] > 20.6 µM

CCCc1cc(=O)oc2c(C)c(O)c(CN3CCCCC3)cc12
inactive: activity change, negative = inhibition [1] 6.18% | activity change, negative = inhibition [2] 19.5% | activity, negative = inhibition [3] 10.7% | Potency [4] > 20.6 µM

Cc1cccc(-n2ncc3c(NCCN4CCOCC4)ncnc32)c1
inactive: activity change, negative = inhibition [1] 1.48% | activity change, negative = inhibition [2] 8.91% | activity, negative = inhibition [3] 4.97% | Potency [4] > 20.6 µM

Cc1nc(SC2C=CS(=O)(=O)C2)n[nH]1 (stereo not drawn)
inactive: activity change, negative = inhibition [1] 5.25% | activity change, negative = inhibition [2] 11.6% | activity, negative = inhibition [3] 2.19% | Potency [4] > 20.6 µM

CCOC(=O)c1[nH]c2ccccc2c1N=CN(CC)CC
inactive: activity change, negative = inhibition [1] 9.2% | activity change, negative = inhibition [2] -19.2% | activity, negative = inhibition [3] -2.38% | Potency [4] > 20.6 µM

CCSc1nc(N)c2c3c(sc2n1)CCC3
inactive: activity change, negative = inhibition [1] -12.5% | activity change, negative = inhibition [2] -2.96% | activity, negative = inhibition [3] -3.03% | Potency [4] > 20.6 µM

COc1ccc(CNC(=O)[C@H](C)NC(=O)C2CCN(S(=O)(=O)c3ccc(C)cc3)CC2)cc1
inactive: activity change, negative = inhibition [1] 0.123% | activity change, negative = inhibition [2] 0.0617% | activity, negative = inhibition [3] 2.4% | Potency [4] > 20.6 µM

Cc1nnc(SCC(=O)N2CCC(C(N)=O)CC2)s1
inactive: activity change, negative = inhibition [1] 4.41% | activity change, negative = inhibition [2] 5.46% | activity, negative = inhibition [3] 7.13% | Potency [4] > 20.6 µM

CCOC(=O)CSc1nc2ccccc2c(=O)n1C
inactive: activity change, negative = inhibition [1] -12.5% | activity change, negative = inhibition [2] -11.5% | activity, negative = inhibition [3] 1.58% | Potency [4] > 20.6 µM

COc1ccccc1C1/C(=C(/O)c2ccc(C)cc2)C(=O)C(=O)N1CCN1CCOCC1 (stereo not drawn)
inactive: activity change, negative = inhibition [1] -9.75% | activity change, negative = inhibition [2] 19.8% | activity, negative = inhibition [3] 1.99% | Potency [4] > 20.6 µM

O=C(Nc1ccccc1)c1cc(N2CCOCC2)nc2ccccc12
inactive: activity change, negative = inhibition [1] 2.4% | activity change, negative = inhibition [2] 13.1% | activity, negative = inhibition [3] 1.13% | Potency [4] > 20.6 µM

CC(C(=O)NC(=O)NCc1ccccc1)N1C(=O)c2ccccc2C1=O (stereo not drawn)
inactive: activity change, negative = inhibition [1] -0.38% | activity change, negative = inhibition [2] -0.399% | activity, negative = inhibition [3] 14.7% | Potency [4] > 20.6 µM

O=C(Cc1ccc(Cl)cc1)Nc1cccc(-c2nnc(-c3ccco3)o2)c1
inactive: activity change, negative = inhibition [1] -5.69% | activity change, negative = inhibition [2] 11.3% | activity, negative = inhibition [3] -1.67% | Potency [4] > 20.6 µM

N#CCCSCc1ccc(OCC(=O)O)cc1
inactive: activity change, negative = inhibition [1] 2.01% | activity change, negative = inhibition [2] -0.583% | activity, negative = inhibition [3] 0.185% | Potency [4] > 20.6 µM
